Laboratory results published in PubChem BioAssay (NCATS).
Inconclusive results are not listed. Entries that show only a call come without a potency. Activity calls are given as the source filed them. The call rests on the fitted dose curve; in most records, active means well fitted inhibition curve with a large enough effect; inconclusive means small, poorly fitted or top-dose-only effect; inactive means no such curve, though single readings can be large or run the other way.

assay: NS1 protein of Zika virus - qHTS assay to identify small molecule inhibitors in human HEK 293 cells (AID 1347053); details: HEK293 ZIKV MR766 infection, NS1 TR-FRET, 24 h; series mostly up to 46.1 µM; further: nearly all actives have a fitted effect of over 55% in size
How it was run: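 Following 20 h seeding, HEK 293 cells took compound, then 1 h later ZIKV MR766 (MOI = 0.5). Incubation ran 24 h at 37 C before TR-FRET detection of NS1; a drop in signal indicates inhibition.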
Potency means the concentration at half of the fitted maximal effect.

| SMILES | Potency |
| --- | --- |
| CO[C@H]1CCC(O[C@H]2C[C@H]([C@]3(C)CC[C@]4(C[C@H](O)[C@@H](C)[C@@H]([C@@H](C)C=C(C)C(=O)[C@H](C)C[C@H](C)C(=O)O)O4)O3)O[C@]3(O[C@@H]([C@H]4O[C@@](O)(CO)[C@H](C)C[C@H]4C)C[C@H]3C)[C@H]2C)O[C@H]1C (stereo not given in full) | 0.743 µM (active) |
| O=C(Nc1ccccc1-c1ccc(Cl)cc1)c1cccnc1Cl | inactive |
| O=S(=O)(c1ccc(Cl)cc1)c1ccc(Cl)cc1 | inactive |
| CC1(C)CC/C(=C/c2ccc(Cl)cc2)C1(O)Cn1cncn1 (stereo not given) | inactive |
| COC(C)(C)CCCC(C)C/C=C/C(C)=C/C(=O)OC(C)C (stereo not given) | inactive |
| CCCCCC[C@H]1C(=O)O[C@H](C)[C@H](NC(=O)c2cccc(NC=O)c2O)C(=O)O[C@@H](C)[C@@H]1OC(=O)CC(C)C | 2.96 µM (active) |
| C=CCC1=C(C)C(OC(=O)C2C(C=C(C)C)C2(C)C)CC1=O (stereo not given) | inactive |
| COc1ccc(C(c2ccc(OC)cc2)C(Cl)(Cl)Cl)cc1 | inactive |
| CCNC(=O)C[C@@H]1N=C(c2ccc(Cl)cc2)c2cc(OC)ccc2-n2c(C)nnc21 | inactive |
| Cc1c(N)nc([C@H](CC(N)=O)NC[C@@H](N)C(N)=O)nc1C(=O)N[C@H](C(=O)N[C@@H](C)[C@H](O)[C@@H](C)C(=O)N[C@@H](C(=O)NCCc1nc(-c2nc(C(=O)NCCC[S+](C)C)cs2)cs1)[C@@H](C)O)C(O[C@H]1O[C@H](CO)[C@H](O)[C@@H](O)[C@@H]1O[C@H]1O[C@H](CO)[C@@H](O)[C@H](OC(N)=O)[C@H]1O)c1cnc[nH]1 (stereo not given in full) | 2.96 µM (active) |
